An excerpt weighted towards active compounds, which were near 11% of everything screened.
Pf growth 96h: P. falciparum growth inhibition at 96 hours; P. falciparum luciferase reporter growth, 96 h; Potency, µM (top dose mostly 28.7 µM), inactives show top-dose activity change, negative = inhibition, usual class: inhibitors; AID 504834; hit rate 6.9% among 320,000
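Infected RBCs, 2% Hct / 0.05% parasitemia final; luciferase-reporter P. falciparum; cpd 96 h, 37 C, 5% CO2; luciferase detection reagent; luminescence.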
AmpC inh no detg: AmpC beta-lactamase inhibition without detergent. AID 485341. Potency, µM (doses to about 57.1 µM), inactives show at the highest dose activity change, negative = inhibition, most hits filed as inhibitors. hit rate 0.52% among 330,000. AmpC nitrocefin hydrolysis, absorbance 480 nm, 0.0001% Triton;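 further: plate controls were no compound for no effect and no enzyme for full effect; nearly all actives have a fitted effect of over 20% in size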
Target sequence (P00811 whole entry, looked up): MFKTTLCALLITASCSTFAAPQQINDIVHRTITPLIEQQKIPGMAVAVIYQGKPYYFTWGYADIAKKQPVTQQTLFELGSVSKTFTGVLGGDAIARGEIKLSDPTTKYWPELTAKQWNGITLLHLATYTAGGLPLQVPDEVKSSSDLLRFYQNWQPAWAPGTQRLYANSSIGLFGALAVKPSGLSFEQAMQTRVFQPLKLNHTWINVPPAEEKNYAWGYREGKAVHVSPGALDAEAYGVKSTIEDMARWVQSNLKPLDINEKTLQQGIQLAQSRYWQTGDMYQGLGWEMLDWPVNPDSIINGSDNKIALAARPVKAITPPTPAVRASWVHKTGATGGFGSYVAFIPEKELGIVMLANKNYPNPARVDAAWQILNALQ
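20 mM phosphate pH 7.0 + 0.01% (detergent screen) or 0.0001% Triton X-100; 5.3 nM AmpC reagent; cpd preinc 15 min RT; nitrocefin (800 uM stock) to start; A480 q20 s × 4 min; Activity was normalised to no-enzyme and no-compound control wells.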
AmpC detergent: AmpC beta-lactamase inhibition with detergent present | P00811 | AmpC hydrolysis of nitrocefin, absorbance 480 nm, 0.01% Triton | Potency, µM (series often up to 114 µM), without a hit: at the highest dose activity change, negative = inhibition, actives largely listed as inhibitors | hit rate 0.041% among 370,000 | AID 485294;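 further: 0% = no-compound wells and -100% = no-enzyme wells; nearly all actives have a fitted effect of over 25% in size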
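20 mM phosphate pH 7.0 + 0.01% (detergent screen) or 0.0001% Triton X-100; 5.3 nM AmpC reagent; cpd preinc 15 min RT; nitrocefin (800 uM stock) to start; A480 q20 s × 4 min; Activity was normalised to no-enzyme and no-compound control wells.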
Pf growth 48h: P. falciparum growth inhibition at 48 hours (one generation); AID 504832; hit rate 5.9% among 310,000; P. falciparum luciferase growth in erythrocytes, 48 h; Potency, µM (series often up to 28.7 µM), for the others: at the highest dose activity change, negative = inhibition, usual class: inhibitors
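A one-generation exposure of luciferase-tagged malaria parasites in RPMI 1640/Albumax erythrocyte culture, 37 C and 5% CO2. Inhibition is inferred from decreased luminescence after adding detection reagent.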
HCV inhibitor: inhibitors of hepatitis C virus infection; hit rate 3.4% among 340,000; AID 651820; Huh7.5.1 HCVcc-Cre infection, luciferase reporter, 44 h; Potency, µM (series often up to 41.8 µM), for the others: top-dose activity change, negative = inhibition, usual class: inhibitors
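HCVcc-Cre virus at an moi near 0.5 was added right after compound to cells cultured 4 h from seeding (1,000 cells/well). Luciferase activity was determined 44 h later, 15 min after substrate addition at RT.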
AMA1-RON2 inh: disrupts binding of P. falciparum AMA1 to RON2; AID 720542; hit rate 0.2% among 360,000; AlphaScreen AMA1-biotinylated RON2 peptide binding; Potency, µM (titrated, usually from 58.2 µM), for the others: top-dose activity change, negative = inhibition, hits mostly inhibitors;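 further: 0% = vehicle wells and -100% = peptide control; nearly all actives have a fitted effect of over 45% in size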
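AMA1 (3D7) with his tag at 25 nM final met compounds first, then biotinylated RON2 peptide at 25 nM; detection used donor plus acceptor beads, 10 µg/mL apiece, read by AlphaScreen after 30 min at room temperature.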
The depositor's hits bear a star; ? = inconclusive; nt = no result shown; [ ] = dose if it differs, or a comment. The call rests on the fitted dose curve; in most records, active means well fitted curve in the direction sought with a large enough effect; inconclusive means small, poorly fitted or top-dose-only effect, or another doubt; inactive means no such curve, though single readings can be large; an effect the other way counts as inactive or inconclusive. Unless noted, on the % scale 0 is the no-effect control and ±100 the full control effect; potency means the concentration at half of the fitted maximal effect.

SMILES | Pf growth 96h | AmpC inh no detg | AmpC detergent | Pf growth 48h | HCV inhibitor | AMA1-RON2 inh
Fc1ccc2[nH]c3c(NCCN4CCOCC4)ncnc3c2c1 | 4.1µM* | -28% | -9% | 3.3µM* | ? | -9%
COc1cccc(C(Nc2ccccc2)c2ccc3ccc(C)nc3c2O)c1 (stereo not drawn) | nt | nt | nt | nt | nt | 38%
Cc1cc2c(cc1C)CSC(c1ccc(O)cc1)SC2 | 1% | -19% | 6% | 72% | 1% | -7%
Cc1ccc(C)c2[nH]c(=O)c(CN(Cc3ccc4c(c3)OCO4)Cc3nnnn3Cc3ccco3)cc12 | ? | 13% | 3% | 8.3µM* | ? | -9%
Cc1cc(NC(=O)c2cnn3c(C(F)F)cc(-c4ccccc4)nc23)no1 | -7% | -13% | ? | ? | ? | -4%
COc1ccc(CNC(=O)c2[nH]c(C)c(C(C)=O)c2C)cc1 | ? | -43% | -11% | 15µM* | -29% | -1%
CCN(CC)CCOc1c(Br)ccc2c1sc1nc3n(c(=O)c12)CCC3 | 13µM* | -1% | -14% | ? | ? | -3%
OC(COC(c1ccc(Cl)cc1)c1ccc(Cl)cc1)CN1CCCC1 (stereo not drawn) | 4.7µM* | nt | -2% | ? | 5.6µM* | 22%
CCOc1ccc(NC(=O)C2CC(=O)N(c3ccc(C(C)C)cc3)C2)cc1 (stereo not drawn) | nt | nt | 3% | nt | nt | nt
COc1cc(NC(=O)C2CCCN(c3ncnc4c3nc3n4CCCCC3)C2)cc(OC)c1OC (stereo not drawn) | 13µM* | 154% | 0% | ? | -24% | 7%
O=c1c2c3c(sc2nc2n1CCC2)CCCCC3 | 51% | 29% | 7% | 11% | ? | 23%
CCN(C[C@H]1N[C@@](Cc2ccccc2)(C(=O)OC)[C@H]2C(=O)N(Cc3ccccc3)C(=O)[C@@H]12)S(=O)(=O)c1ccccc1 | nt | -2% | nt | nt | ? | -15%
COc1ccc(N2CCN(c3oc(Cc4ccccc4)nc3C#N)CC2)cc1 | -6% | -12% | 3% | ? | -27% | 17µM*
COc1ccc2cc3cc(C(=O)NCCc4ccccc4)sc3nc2c1Cl | nt | nt | 8% | nt | nt | nt
CCOc1cc(/C=C2\SC(=S)N(N3CCOCC3)C2=O)ccc1O | 21% | -7% | ? | -1% | 12% | -7%
Cc1cccc(C(=O)NCC(c2cccs2)S(=O)(=O)c2cccs2)c1 (stereo not drawn) | nt | nt | 3% | nt | nt | nt
CCC(C)NCC(O)(c1ccc(Cl)cc1)c1ccc(Cl)cc1 (stereo not drawn) | 2.9µM* | 44% | 0% | ? | -16% | -10%
CCOc1ccc(NC(=O)CN(C)C(=O)C2CCCC2)cc1OCC | 0% | 2% | -1% | -16% | -15% | -4%
CN(c1ccc(C(=O)N2CCCCC2)cc1)S(C)(=O)=O | 44% | -15% | -4% | 7% | 8% | ?
CC(C)(C)n1nc(-c2ccc(F)cc2)c2c(N)ncnc21 | 15µM* | -6% | 3% | 12µM* | -16% | 0%
CC1CCCN(Cc2c(O)ccc3c4c(c(=O)oc23)CCCC4)C1 (stereo not drawn) | 1.5µM* | -21% | 6% | 1.3µM* | -5% | -10%
Cc1ccc2nsnc2c1S(=O)(=O)N(Cc1ccco1)Cc1cc2cccc(C)c2[nH]c1=O | ? | -27% | -10% | 9% | ? | -13%
CCCCNc1c2c(nc3c(-c4ccccc4)c(C)nn13)CCC2 | 9.3µM* | 10% | -1% | nt | -20% | -6%
COc1ccc(Nc2cc(C)c3c(O)cccc3n2)cc1 | 1.7µM* | -46% | -4% | 2.3µM* | ? | -21%
COc1ccc(OC)c2c(C)c(C)[nH]c12 | 0% | -11% | 0% | ? | 10µM* | -17%
CCCN1C(=O)C2(c3ccccc31)c1c(oc3ccccc3c1=O)C(=O)N2CCO (stereo not drawn) | nt | nt | -6% | nt | nt | nt
